Inconclusive results are not listed. Activity calls are given as the source filed them. Calls follow the shape of the dose curve; as a rule, active = well fitted curve in the direction sought with a large enough effect; inconclusive = small, poorly fitted or top-dose-only effect, or another doubt; inactive = no such curve, though single readings can be large; an effect the other way counts as inactive or inconclusive.

Assay [1] can be described thus: Quantitative High-Throughput drug screen in 47 multiple myeloma cell lines against the NCATS MIPE library collection: KMS26_JCRB cell viability assay (AID 1918975). Also: nearly all actives have a fitted effect of over 45% in size. The essentials:
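Viability readout: CellTiter-Glo luminescence following 5 min room-temperature incubation with reagent. Prior exposure: 48 h, 37C, humidified 5% CO2, 500 cells per well.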

A short description of assay [2]: Quantitative High-Throughput drug screen in 47 multiple myeloma cell lines against the NCATS MIPE library collection: MMM1_PLB cell viability assay (AID 1918976). Also: nearly all actives have a fitted effect of over 35% in size. The essentials: (§1)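 MIPE 4.0 approved/investigational drugs; 500 cells/well; 48 h 37 °C humidified 5% CO2; CTG luminescence readout; DMSO = 100%, media = 0% viability.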
Assay [3] is described as follows: Quantitative High-Throughput drug screen in 47 multiple myeloma cell lines against the NCATS MIPE library collection: MOLP8_DSMZ cell viability assay (AID 1918977). Also: nearly all actives have a fitted effect of over 45% in size. The method, boiled down: as §1
Assay [4] in a line: Quantitative High-Throughput drug screen in 47 multiple myeloma cell lines against the NCATS MIPE library collection: NCIH929_DSMZ cell viability assay (AID 1918978). Also: nearly all actives have a fitted effect of over 35% in size. The method, boiled down: as §1
Assay [5] is described as follows: Quantitative High-Throughput drug screen in 47 multiple myeloma cell lines against the NCATS MIPE library collection: OCIMY1_PLB cell viability assay (AID 1918979). Also: nearly all actives have a fitted effect of over 35% in size. The essentials: as §1
The nature of assay [6]: Quantitative High-Throughput drug screen in 47 multiple myeloma cell lines against the NCATS MIPE library collection: MM1S_ATCC cell viability assay (AID 1918980). Also: nearly all actives have a fitted effect of over 45% in size. The method, boiled down: as §1
Assay [7] in a line: Quantitative High-Throughput drug screen in 47 multiple myeloma cell lines against the NCATS MIPE library collection: MM1R_ATCC cell viability assay (AID 1918981). Also: nearly all actives have a fitted effect of over 35% in size. The essentials: as §1
Assay [8] is described as follows: Quantitative High-Throughput drug screen in 47 multiple myeloma cell lines against the NCATS MIPE library collection: LP1_DSMZ cell viability assay (AID 1918982). Also: nearly all actives have a fitted effect of over 35% in size. The method, boiled down:
as §1

The nature of assay [9]: Quantitative High-Throughput drug screen in 47 multiple myeloma cell lines against the NCATS MIPE library collection: KMS28PE_JCRB cell viability assay (AID 1918983). Also: nearly all actives have a fitted effect of over 35% in size. The method, boiled down:
as §1

Assay [10] in a line: Quantitative High-Throughput drug screen in 47 multiple myeloma cell lines against the NCATS MIPE library collection: L363_DSMZ cell viability assay (AID 1918984). Also: nearly all actives have a fitted effect of over 40% in size. The method, boiled down: as §1
Potency is read from the fitted curve at half-maximal effect.

Take `c1cc(-c2cnn3cc(-c4ccc(OCCN5CCCCC5)cc4)cnc23)ccn1`: the Potency was 16.6 µM (active) in [1]; 16.6 µM (active) in assay [2]; 10.5 µM (active) in assay [3]; 2.35 µM (active) in assay [4]; 26.4 µM (active) in [5]; 16.6 µM (active) in assay [6]. The Potency in assay [7] was 18.7 µM (active); in assay [8] it was 13.2 µM (active); in assay [9] it was 11.8 µM (active). In addition, the Potency entry in assay [10] was “inactive”.

With `C[C@@H](Oc1cc(-c2cnn(C3CCNCC3)c2)cnc1N)c1c(Cl)ccc(F)c1Cl`, the Potency was 14.8 µM (active) in [1]; 9.35 µM (active) in [2]; 13.2 µM (active) in assay [3]; 3.32 µM (active) in [4]; 20.9 µM (active) in [5]; 18.7 µM (active) in assay [6]. Besides, the Potency is 14.8 µM (active) in assay [7], 14.8 µM (active) in assay [8], 11.8 µM (active) in assay [9] and 4.69 µM (active) in assay [10].

For `CC1(C)OC2=C(C(=O)c3ccccc3C2=O)[C@H](NCc2ccccc2)[C@H]1O`, the Potency in assay [1] is 5.26 µM (active); in [2], 2.09 µM (active); in assay [3], 2.96 µM (active); in assay [4], 2.35 µM (active); in [5], 4.18 µM (active); in assay [6], 2.09 µM (active). The Potency in assay [7] was 4.18 µM (active); in assay [8] it was 4.69 µM (active); in [10], 2.09 µM (active).

On to `C=CC(=O)Nc1cc2c(Nc3ccc(F)c(Cl)c3)ncnc2cc1C#CC(C)(C)N1CCN(C)CC1`, for which the Potency in assay [1] was 1.66 µM (active); in assay [2], 5.26 µM (active); in assay [3] it was 1.05 µM (active); in assay [4] it was 0.833 µM (active); in assay [5] it was 4.69 µM (active); in assay [6], 2.09 µM (active). Moreover, the Potency in assay [7] was 1.32 µM (active); in [8], 9.35 µM (active); in assay [9], 0.833 µM (active); in assay [10] it was 1.48 µM (active).

On to `COc1cc2c(NC3CCN(C(C)C)CC3)nc(C3CCCCC3)nc2cc1OCCCN1CCCC1`, for which the Potency was 6.62 µM (active) in assay [1]; 6.62 µM (active) in assay [2]; 7.43 µM (active) in assay [3]; 5.26 µM (active) in assay [4]; 7.43 µM (active) in [5]; 4.18 µM (active) in assay [6]. The Potency is 6.62 µM (active) in assay [7], 5.26 µM (active) in [8] and 5.26 µM (active) in [10].

Consider `O=c1[nH]nc(Sc2ncc([N+](=O)[O-])s2)n1-c1ccc2c(c1)OCCO2`, for which the Potency in assay [1] is 1.48 µM (active); in [2] it was 2.96 µM (active); in assay [3] it was 1.48 µM (active); in assay [4] it was 0.833 µM (active); in [5], 3.72 µM (active); in [6], 2.35 µM (active). For the same molecule, the Potency in assay [7] was 1.32 µM (active); in assay [8], 6.62 µM (active); in assay [9] it was 3.32 µM (active); in assay [10] it was 3.72 µM (active).

Regarding `CC(=O)Nc1nc(C)c(-c2ccc(Cl)c(S(=O)(=O)NCCO)c2)s1`, the Potency in [1] was 7.43 µM (active); in [2] it was 5.9 µM (active); in [3] it was 9.35 µM (active); in assay [4] it was 0.833 µM (active); in assay [5], 11.8 µM (active); in assay [6], 1.48 µM (active). Besides, the Potency was 7.43 µM (active) in [7], 3.32 µM (active) in [8], 16.6 µM (active) in assay [9] and 1.18 µM (active) in [10].

For the molecule `CCOc1cc2ncc(C#N)c(Nc3ccc(F)c(Cl)c3)c2cc1NC(=O)C=CCN(C)C`, the Potency in assay [1] was 20.9 µM (active); in assay [2] it was 18.7 µM (active); in [3], 20.9 µM (active); in assay [4] it was 5.9 µM (active); in assay [5], 18.7 µM (active); in assay [6], 0.296 µM (active). The Potency in [7] is 4.18 µM (active); in [8] it was 10.5 µM (active); in assay [9], 14.8 µM (active).

Take `C1=CCOCc2cc(ccc2OCCN2CCCC2)Nc2nccc(n2)-c2cccc(c2)OCC1`: the Potency in assay [1] is 4.18 µM (active); in [2] it was 3.32 µM (active); in assay [3] it was 2.09 µM (active); in assay [4], 2.35 µM (active); in [5] it was 5.9 µM (active); in assay [6], 2.64 µM (active). The Potency in [7] is 2.64 µM (active); in assay [8], 2.64 µM (active); in [9] it was 3.72 µM (active); in assay [10] it was 0.743 µM (active).

Take `COC(=O)[C@]12CCC(C)(C)C[C@@H]1[C@@H]1C(=O)C=C3[C@@]4(C)C=C(C#N)C(=O)C(C)(C)[C@@H]4CC[C@@]3(C)[C@]1(C)CC2`: the Potency in [1] was 0.209 µM (active); in assay [2], 1.32 µM (active); in assay [3], 0.209 µM (active); in [4], 0.235 µM (active); in assay [5] it was 0.743 µM (active); in [6], 0.418 µM (active). Besides, the Potency in assay [7] was 0.264 µM (active); in [8], 0.743 µM (active); in [9] it was 0.526 µM (active); in assay [10], 0.526 µM (active).

Turning to `CC(C)c1nn(-c2c(Cl)cccc2Cl)c2nc(Cc3ccc(OCCO)cc3)[nH]c(=O)c12`, the Potency was 0.148 µM (active) in [1]; 0.148 µM (active) in assay [2]; 0.132 µM (active) in assay [3]; 0.105 µM (active) in assay [4]; 0.235 µM (active) in assay [5]; 0.0418 µM (active) in [6]. Also, the Potency in assay [7] was 0.0418 µM (active); in [8] it was 0.132 µM (active); in [9] it was 0.296 µM (active).

Regarding `CNC(=O)c1nn(C)c2c1C(C)(C)Cc1cnc(Nc3ccc(N4CCN(C)CC4)cc3)nc1-2`, the Potency was 13.2 µM (active) in assay [1]; 11.8 µM (active) in [2]; 1.87 µM (active) in assay [3]; 2.64 µM (active) in [4]; 5.26 µM (active) in assay [5]; 1.66 µM (active) in assay [6]. The Potency is 3.32 µM (active) in [7], 5.9 µM (active) in [8] and 0.662 µM (active) in [10].

Turning to `Cc1ccc(NC(=O)C2(c3ccc4c(c3)OC(F)(F)O4)CC2)nc1-c1cccc(C(=O)O)c1`, the Potency in [1] was 0.059 µM (active); in [2], 0.0526 µM (active); in [3] it was 0.0209 µM (active); in [4] it was 0.235 µM (active); in [5], 0.187 µM (active); in [6], 0.0526 µM (active). The Potency in [7] is 0.059 µM (active); in assay [8], 0.0662 µM (active); in assay [9] it was 0.0418 µM (active); in assay [10], 0.0296 µM (active).
